# PubChem BioAssay AID1671463 (Sanford-Burnham Center for Chemical Genomics, 2021)
# About 520 (0.14%) of roughly 370,000 compounds were called active. Cut-off read from the data, not from the text of the source: active = activation above about 40%; inactive = the rest. For the sample, actives were picked, then their nearest neighbours and some compounds at random.
# Target: Atrial natriuretic peptide receptor 1 (Homo sapiens) (UniProt P16066)
# Test: GC-A stimulated cGMP production enhancers – HEK293 GC-A cells, cGMP TR-FRET, EC30 ANP, primary screen (AID 1671463)
# Details: at 10 µM, active compounds read high, 0% at EC30 ANP, 100% saturating ANP
# Sequence of Atrial natriuretic peptide receptor 1 (Homo sapiens) (P16066 whole entry, looked up): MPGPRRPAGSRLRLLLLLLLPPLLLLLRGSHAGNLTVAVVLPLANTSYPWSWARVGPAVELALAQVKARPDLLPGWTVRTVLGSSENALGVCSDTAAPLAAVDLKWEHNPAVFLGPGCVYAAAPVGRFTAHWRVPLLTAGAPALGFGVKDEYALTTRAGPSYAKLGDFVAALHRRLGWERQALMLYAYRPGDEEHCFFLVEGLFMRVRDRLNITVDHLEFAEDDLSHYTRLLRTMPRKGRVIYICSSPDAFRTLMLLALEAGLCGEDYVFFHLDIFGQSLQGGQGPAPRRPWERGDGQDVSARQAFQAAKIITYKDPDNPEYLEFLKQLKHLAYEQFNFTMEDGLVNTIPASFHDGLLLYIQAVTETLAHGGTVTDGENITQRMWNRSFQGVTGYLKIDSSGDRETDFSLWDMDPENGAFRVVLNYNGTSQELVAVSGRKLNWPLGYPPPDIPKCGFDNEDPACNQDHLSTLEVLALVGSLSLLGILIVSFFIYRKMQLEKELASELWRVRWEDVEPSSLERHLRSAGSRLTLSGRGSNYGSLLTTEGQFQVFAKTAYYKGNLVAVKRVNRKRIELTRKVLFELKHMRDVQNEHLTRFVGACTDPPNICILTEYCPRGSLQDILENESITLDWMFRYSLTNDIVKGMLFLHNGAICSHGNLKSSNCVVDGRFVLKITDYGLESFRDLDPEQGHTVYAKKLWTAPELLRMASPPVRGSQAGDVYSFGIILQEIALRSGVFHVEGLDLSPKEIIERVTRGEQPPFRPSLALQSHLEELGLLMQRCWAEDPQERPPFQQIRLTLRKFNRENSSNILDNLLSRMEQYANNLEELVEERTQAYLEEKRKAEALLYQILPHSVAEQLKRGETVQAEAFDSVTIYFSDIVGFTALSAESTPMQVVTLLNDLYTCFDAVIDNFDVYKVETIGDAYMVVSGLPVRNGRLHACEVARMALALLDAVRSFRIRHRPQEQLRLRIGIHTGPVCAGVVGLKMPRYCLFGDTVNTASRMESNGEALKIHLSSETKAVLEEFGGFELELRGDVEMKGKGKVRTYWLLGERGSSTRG
row,SMILES,activation
1,Cc1[nH][nH]c(=O)c1C(c1ccc(-c2ccc(Cl)cc2)o1)c1c(C)[nH][nH]c1=O,3.79% (inactive)
2,CCOc1ccc(-n2cnc3c(=O)[nH]c(N)nc32)cc1,23% (inactive)
3,Cc1cccc(Cn2c(N3CCN(c4ccccc4)CC3)nc3c2c(=O)n(C)c(=O)n3C)c1,-29% (inactive)
4,CC(NC(=O)CCCC1CCCCC1)c1ccc(S(N)(=O)=O)cc1 (stereo unspecified),-4.53% (inactive)
5,CCOc1cc(/C=N/O)ccc1OCc1ccccc1F,-0.44% (inactive)
6,CCc1nc2c(OCc3cccc(OC)c3)cccn2c1N(C)C(=O)C(C)C,-2.25% (inactive)
7,CSCC[C@H](NC(=O)NC1CCCC1)C(=O)O,0.42% (inactive)
8,COc1ccc(N(CC(=O)NCC2CCCO2)C(=O)CCC(=O)Nc2nccs2)c(OC)c1 (stereo unspecified),4.75% (inactive)
9,C/C(Cl)=C\Cn1c(Nc2cccc(C)c2)nc2c1c(=O)n(C)c(=O)n2C,51.1% (active)
10,Cc1ccc(Cn2c(=N)c(S(=O)(=O)c3ccc(C)cc3)cc3c(=O)n4ccccc4nc32)cc1,0.3% (inactive)
11,Cc1ccc(S(=O)(=O)NNC(=S)NC(C)(C)C)cc1,4.04% (inactive)
12,COC(=O)c1ccc(C2C3=C(Nc4nnnn42)c2ccccc2OC3)cc1 (stereo unspecified),1.48% (inactive)
13,CC(C)Oc1ccc(S(=O)(=O)N2CCOCC2)cc1NC(=O)C1CCCC1,0% (inactive)
14,COc1ccc(CCNC(=O)CSc2nc3c([nH]2)c(=O)n(C)c(=O)n3C)cc1,-1.99% (inactive)
15,CN1C[C@]2(C=C3CCCCC3n3c(=O)n(-c4ccccc4)c(=O)n32)N=C1NC(=O)c1ccccc1 (stereo partly specified),-1.71% (inactive)
16,C#CCN([C@H](C(=O)OC)C(C)CC)S(=O)(=O)c1ccccc1Br (stereo partly specified),-4.19% (inactive)
17,C=CCN1C(=O)[C@@H](CC(=O)NCCCCc2ccccc2)[C@]2(C(=O)OCC)CCCCC/C=C/12,3.65% (inactive)
18,Cc1ccc(C(=O)NC(=S)Nc2ccc3[nH]c(=O)[nH]c3c2)cc1C,-4.45% (inactive)
19,CSCCC(Nc1ccc(S(=O)(=O)N2CCOCC2)cc1[N+](=O)[O-])C(=O)OCC(=O)N(C(C)C)C(C)C (stereo unspecified),3.61% (inactive)
20,O=C(/C=C/Sc1ncn[nH]1)c1ccc(Cl)cc1,64.8% (active)
21,CCCCS(=O)c1snnc1C (stereo unspecified),1.27% (inactive)

row,SMILES,activation
1,O=C(O)C1CCCN1S(=O)(=O)c1ccc(Br)cc1 (stereo unspecified),3.81% (inactive)
2,COc1cc(/C=C2/C(=O)ON=C2C)ccc1OCc1cccc(F)c1,52.6% (active)
3,Cc1ccc(Cl)cc1NC(=O)COC(=O)C1CCCCC1,4.33% (inactive)
4,C/C=C/c1ccc(OCCOc2ccc(C=O)cc2OC)c(OC)c1,3.2% (inactive)
5,Fc1ccc(Nc2nnns2)cc1,3.58% (inactive)
6,COc1ccc(CCNC(=O)c2ccc(NC(=O)CC3SC(N4CCCCC4)=NC3=O)cc2)cc1OC (stereo unspecified),-0.61% (inactive)
7,CCOC(=O)c1cccc(NC(=O)C2CCCN(S(=O)(=O)c3cnc[nH]3)C2)c1 (stereo unspecified),1.55% (inactive)
8,CCCn1nnnc1NC(=O)COc1ccc(Cl)cc1C,0.54% (inactive)
9,O=C(NCCc1ccco1)c1nn(Cc2ccccc2)c(=O)c2ccccc12,41.3% (active)
10,O=C1CCC(=O)N1CCOP1(=O)COc2ccccc2OC1,1.8% (inactive)
11,CC12CN(NC(=O)c3ccc(Cl)cc3)C3(C#N)CC1CCC23C (stereo unspecified),0.43% (inactive)
12,CCOc1ccccc1N1CCN(C(=S)Nc2ccc(S(N)(=O)=O)cc2)CC1,2.84% (inactive)
13,Cc1nc(-c2ccc(Cl)cc2)sc1C1(C)CC(c2ccccc2F)=NO1 (stereo unspecified),2.63% (inactive)
14,COc1ccccc1-n1nnnc1S(=O)(=O)Cc1ccc(Cl)cc1,0.71% (inactive)
15,COc1ccc(C2OC(=O)CC2C(=O)NC(C)C)cc1 (stereo unspecified),-0.27% (inactive)
16,O=C(Oc1ccc2c(c1)CCC2)N1CCOCC1,4.74% (inactive)
17,CC1CCC(N2CC(=O)N(Cc3ccc4c(c3)OCO4)C(c3ccc(F)cc3)C2=O)CC1 (stereo unspecified),-15.6% (inactive)
18,CN(C)/C(=N\OC(=O)c1ccccc1)c1nonc1N,-2.63% (inactive)
19,CCCc1nn(C)c2c(=O)[nH]c(-c3cc(S(N)(=O)=O)ccc3OCC)nc12,53.2% (active)
20,CC#CC[N+](C)(C)CCCCCC,1.8% (inactive)
